# Measurements taken from PubChem BioAssay (NCATS).
# Records with an inconclusive call do not appear. Active and inactive are the calls of the source. Unless noted, the call rests on the fitted dose curve; in most records, active means well fitted cell-killing curve with a large enough effect; inconclusive means small, poorly fitted or top-dose-only effect, or effect the other way; inactive means flat fitted curve, though single readings scatter.
# Test: qHTS assay for cell viability of the p53RE-bla HCT-116 cell line (AID 743292); further: nearly all actives have a fitted effect of over 55% in size; further: potency means the concentration at half of the fitted maximal effect; on activity change, negative = cytotoxicity: on the % scale 0 is the no-effect control and ±100 the full control effect
# Conditions: p53RE-bla HCT-116 viability, ATP luminescence, 16 h; series mostly up to 95 µM; activity change, negative = cytotoxicity: at the top concentration
# How it was run: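 CellSensor p53RE-bla HCT-116 cells (4,000/well) pre-incubated 5 h at 37 C, then exposed to compounds in DMSO for 16 h at 37 C. Viability read as ATP content by CellTiter-Glo luminescence after 30 min at room temperature.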
Structure (SMILES),"activity change, negative = cytotoxicity",Potency
Nc1ccc([As](=O)(O)O)cc1,-1.75% (inactive),
CC(C)NC(C)C,-0.268% (inactive),
NCCc1ccc(O)cc1,0.406% (inactive),
CC(C)c1cccc(C(C)C)c1O,4.24% (inactive),
Nc1ccccc1C(=O)O,-9.62% (inactive),
CCC(C)(C)c1ccc(O)cc1,,inactive
C[C@]12CCC(=O)C=C1CC[C@@H]1[C@@H]2CC[C@]2(C)C(=O)CC[C@@H]12,,inactive
O=C1c2ccccc2C(=O)C1C(=O)C(c1ccccc1)c1ccccc1,0.325% (inactive),
O=C(O)CCCc1ccc(N(CCCl)CCCl)cc1,,inactive
Nc1nc(N)nc(NC2CC2)n1,-2.63% (inactive),
CC1(C)C(C=C(Cl)Cl)C1C(=O)OC(C#N)c1cccc(Oc2ccccc2)c1 (stereo unspecified),-5.71% (inactive),
COc1cc(OC)c(OC)cc1C=O,-8.12% (inactive),
COP(=S)(OC)SCN1C(=O)c2ccccc2C1=O,6.7% (inactive),
C[C@]12CCC(=O)C=C1CC[C@@H]1[C@@H]2CC[C@@]2(C)[C@H]1CC[C@]2(C)O,4.46% (inactive),
CN1C[C@H](C(=O)N[C@]2(C)O[C@@]3(O)[C@@H]4CCCN4C(=O)[C@H](Cc4ccccc4)N3C2=O)C=C2c3cccc4[nH]cc(c34)C[C@H]21,,inactive
Oc1ccc(Cl)cc1,-8.83% (inactive),
CCCC(C)(COC(N)=O)COC(N)=O,,inactive
O=P1(N(CCCl)CCCl)NCCCO1 (stereo unspecified),,inactive
C[C@]1(O)CC[C@H]2[C@@H]3CCC4=CC(=O)CC[C@]4(C)[C@@]3(F)[C@@H](O)C[C@@]21C,8.63% (inactive),
COC(=O)C(c1ccccc1)C1CCCCN1 (stereo unspecified),,inactive
COP(=S)(OC)Oc1cc(Cl)c(Cl)cc1Cl,6.39% (inactive),
Clc1ccc(C(c2ccc(Cl)cc2)C(Cl)(Cl)Cl)cc1,,50.1 µM (active)
[N-]=[N+]=CC(=O)OC[C@H](N)C(=O)O,-2.4% (inactive),
O=C1c2ccccc2C(=O)c2ccccc21,-2.02% (inactive),
CCOC(=O)CC(SP(=S)(OC)OC)C(=O)OCC (stereo unspecified),,inactive
Nc1ccccc1,0.0959% (inactive),
COP(=S)(OC)Oc1ccc(SC)c(C)c1,,inactive

# Test: qHTS profiling of the MIPE4 collection as inhibitors of Plasmodium falciparum (3D7) proliferation (AID 743344; call rule not given here;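 further: scaled between DMSO vehicle wells and 0.29 µM artemisinin as full inhibition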)
# Conditions: P. falciparum 3D7 in erythrocytes, SYBR Green DNA fluorescence, 72 h; at 28.5 µM (top of the series) unless noted
# How it was run: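 Parasite DNA was quantified by SYBR Green I fluorescence (ex 485, em 535 nm) after overnight lysis in saponin/Triton buffer at room temperature. Cultures at 0.3% parasitemia and 2.5% hematocrit were first exposed to compound for 72 h at 37 C; signals were normalised to artemisinin (0.29 uM) and vehicle wells.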
row,Structure (SMILES),"parasite growth, % of DMSO control"
1,CC(C)c1cccc(C(C)C)c1O,89.1%
2,O=C(O)CCCc1ccc(N(CCCl)CCCl)cc1,70.9%
3,COc1cc(OC)c(OC)cc1C=O,98%
4,O=P1(N(CCCl)CCCl)NCCCO1 (stereo unspecified),42.1%
